In the OligoGym collection:

What follows are sequences tested against KCNJ11 (assay: pooled miR-30 sensor sort-seq; sequence = guide strand). Conditions: shRNA.
Note: reference of the scale not given here.

In order of rising sensor-assay potency score (higher = more potent):
1. ATCAATGACATGGTAGATGATC  -1.55
2. TTATTGACAACGGAGAAGGCAG  -0.854
3. TAGTCCACAGAGTAACGTCCGT  -0.814
4. ACATGGTAGATGATCAGCGGGG  -0.798
5. TTGCGTACCACCTGCATGTGGA  -0.169
6. TAGCATAGTGACAAGTGCCTTG  0.123

These sequences were tested against KCNJ4 in the same assay as above. Conditions: shRNA.

In order of rising sensor-assay potency score (higher = more potent):
1. TTGGCCGTTCTTCTTGACGAAG  -1.51
2. TCGCTGGCCAGGTAGGAGCTGC  -1.22
3. ATGAAGGAGTCGATGACGCAGC  -1.02
4. TTACTCTCCTGCAGCTCCCGGG  -0.832
5. TTGTAGTGGCTCTTCTCCTCGA  -0.739
6. TAGGTCTTGTGAAAACGTGAGT  -0.691
7. TAGTCCACCTTGTAGTGGCTCT  -0.556
8. TAGGAGATGTTGTCCAGCGGGA  -0.546
9. AAAACGTGAGTAGTCCACCTTG  -0.537
10. TCGCGCACCGAAATGACCGCGT  -0.495
11. TAGCGCTGCGACTTGTTGCTCA  0.0555
12. TCTCGTAGCAGAAGGCACTGGG  0.705
